Here are results for 22 compounds from PubChem BioAssay AID1117291 (Broad Institute, 2014).

Molecules are shown by their SMILES. Potency and affinity values are given separately. Records with an inconclusive call do not appear. Activity calls are given as the source filed them.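 How the source made its calls: active means compound whose fitted half-maximal potency lies at or below double its highest tested dose in every test; inconclusive means tests disagree, or a flat partial loss, or a poor fit; inactive means every test inactive.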

A short description of the experiment: hepatoma cell viability loss – CellTiter-Glo luminescence, dry powder, set 20, cytotoxicity control, dose response (AID 1117291). The conditions noted are these: HepG2 viability, CellTiter-Glo ATP luminescence, 72 h; series mostly up to 26 µM; activity change, negative = cytotoxicity: at the top concentration.
Take `O=S(=O)(Nc1cc(C(F)(F)F)ccc1N1CCCCC1)c1ccc(C(F)(F)F)cc1`: the “activity change, negative = cytotoxicity” value is -34.1% (inactive).

For the compound `COc1ccc(C(=O)Nc2cc(C(F)(F)F)ccc2N2CCCC2)cc1S(=O)(=O)O`, the “activity change, negative = cytotoxicity” value was -12% (inactive).

As to `O=S(=O)(Nc1cc(C(F)(F)F)ccc1N1CCCCC1)c1ccc(Br)cc1`, the “activity change, negative = cytotoxicity” value is -18% (inactive).

As to `NC(=NCCc1c[nH]c2ccccc12)NS(=O)(=O)c1cc(F)ccc1F`, the “activity change, negative = cytotoxicity” value is -6.37% (inactive).

On to `O=C(Nc1cc(C(F)(F)F)ccc1N1CCCCC1)c1ccc(S(=O)(=O)O)cc1`, for which the “activity change, negative = cytotoxicity” value was 2.79% (inactive).

With `O=S(=O)(Nc1cc(C(F)(F)F)ccc1N1CCCCC1)c1ccc(-c2ccccc2)cc1`, the “activity change, negative = cytotoxicity” value was -11.2% (inactive).

On to `O=[N+]([O-])c1cccc(S(=O)(=O)Nc2cc(C(F)(F)F)ccc2N2CCCCC2)c1`, for which the “activity change, negative = cytotoxicity” value is -7.31% (inactive).

In the case of `CC(=O)N1CCN(C(=O)C2(NC(=O)Nc3ccc(C(C)C)cc3)CCCC2)CC1`, the “activity change, negative = cytotoxicity” value is -5.85% (inactive).

Regarding `CC(=O)N1CCN(C(=O)C2(NC(=O)Nc3ccc(F)cc3)CCCC2)CC1`, the “activity change, negative = cytotoxicity” value is -14.2% (inactive).

With `CC(=O)N1CCN(C(=O)[C@@H]2CCN2C(=O)Nc2ccc(C)cc2)CC1`, the “activity change, negative = cytotoxicity” value was -9.8% (inactive).

Regarding `COc1ccc(C(=O)Nc2ccccc2N2CCCCC2)cc1S(=O)(=O)O`, the “activity change, negative = cytotoxicity” value is -17.1% (inactive).

On to `CC(=O)N1CCN(C(=O)C2(NC(=O)Nc3ccccc3F)CCCCC2)CC1`, for which the outcome was inactive.

On to `CC(=O)N1CCN(C(=O)C2(NC(=O)Nc3ccccc3)CCCC2)CC1`, for which the “activity change, negative = cytotoxicity” value is 5% (inactive).

As to `O=S(=O)(Nc1cc(C(F)(F)F)ccc1N1CCCCC1)c1ccccc1`, the “activity change, negative = cytotoxicity” value is -7% (inactive).

For the compound `Cn1cnc(S(=O)(=O)Nc2cc(C(F)(F)F)ccc2N2CCCCC2)c1`, the “activity change, negative = cytotoxicity” value was 16.2% (inactive).

As for `Cc1ccc(NC(=O)NC2(C(=O)N3CCN(c4ccccc4)CC3)CCCCC2)cc1`, the “activity change, negative = cytotoxicity” value is 0.039% (inactive).

As to `O=S(=O)(O)c1ccc(N2N=C(c3ccccc3)CC2c2ccccc2)cc1` (configuration not stated), the “activity change, negative = cytotoxicity” value is -22.6% (inactive).

With `CC(=O)N1CCN(C(=O)C2(NC(=O)Nc3ccc(C(F)(F)F)cc3)CCCCC2)CC1`, the “activity change, negative = cytotoxicity” value is 1.91% (inactive).

As for `Cc1ccccc1S(=O)(=O)Nc1cc(C(F)(F)F)ccc1N1CCCCC1`, the “activity change, negative = cytotoxicity” value is -22.7% (inactive).

`COc1ccc(C2=NN(c3ccc(C(=O)O)cc3)C(c3ccc(OC)c(OC)c3)C2)cc1` (configuration not stated): the “activity change, negative = cytotoxicity” value was -15.3% (inactive).

For the compound `COc1ccc(C(=O)O)cc1S(=O)(=O)Nc1cc(C(F)(F)F)ccc1N1CCOCC1`, the “activity change, negative = cytotoxicity” value is -30.4% (inactive).

`O=[N+]([O-])c1ccc(S(=O)(=O)Nc2cc(C(F)(F)F)ccc2N2CCCCC2)c([N+](=O)[O-])c1`: the “activity change, negative = cytotoxicity” value was -4.65% (inactive).
